Inconclusive results are not listed. Values without a mark were called inactive. The source made the active and inactive calls. The call rests on the fitted dose curve; in most records, active means well fitted inhibition curve with a large enough effect; inconclusive means small, poorly fitted or top-dose-only effect; inactive means no such curve, though single readings can be large or run the other way.

The results in this text go back to PubChem BioAssay (NCATS).

For test [1], the system named is Zika virus NS2B-NS3 protease (unlinked complex). The test can be described thus: Primary screen GU Rhodamine qHTS for Zika virus inhibitors: Unlinked NS2B-NS3 protease assay (AID 1347159). Further: nearly all actives have a fitted effect of over 60% in size. The settings on record: Recombinant ZIKV NS2B-NS3 protease, Rhodamine110 substrate fluorescence; series mostly up to 107 µM. An outline of the steps:
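A qHTS format was used, with compound concentrations ranging up to 114 microM. Each compound was preincubated with 25 nM NS2B-NS3 protease, and the substrate was then added at 1.5 microM. Curves were fitted with a 4-parameter Hill model.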

For test [2], the system named is Zika virus NS2B-NS3 protease (linked construct). The test can be described thus: Primary screen NINDS Rhodamine qHTS for Zika virus inhibitors (AID 1347160). Further: nearly all actives have a fitted effect of over 55% in size. To be noted: purified NS2B-NS3 protease, Rhodamine110 substrate fluorescence; series mostly up to 57.1 µM. The method, boiled down: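 Kinetic fluorescence (Ex 480 nm, Em 540 nm) over 15 min with 1.5 microM Rhodamine110 peptide and 25 nM linked protease.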
On the % scale 0 is the no-effect control and ±100 the full control effect; potency means the concentration at half of the fitted maximal effect.

In the case of `CCCCNc1ncc2c(-c3ccc(S(=O)(=O)N4CCOCC4)cc3)nn(C3CCC(O)CC3)c2n1` (stereo unspecified), the Potency entry in test [1] and in test [2] was “inactive” each time.
On to `Fc1ccc(-c2nc(C3CCNCC3)sc2-c2ccnc(NC3CC3)n2)cc1`, for which the Potency result in test [1] and in test [2] was “inactive” each time.
As to `C[C@@H]1O[C@@H](O[C@H]2[C@H](O[C@H]3CC[C@@]4(C)C(CC[C@]5(C)C4C=C[C@]46OC[C@@]7(CCC(C)(C)C[C@H]74)[C@@H](O[C@@H]4O[C@@H](C)[C@H](O)[C@@H](O)[C@H]4O)C[C@]65C)[C@]3(C)CO)O[C@H](CO)[C@@H](O)[C@@H]2O[C@@H]2O[C@H](CO)[C@@H](O)[C@H](O)[C@H]2O)[C@H](O)[C@H](O)[C@H]1O` (stereo partly specified), the Potency result in test [1] and in test [2] was “inactive” throughout.
For `Cc1cc(C)cc(-c2cnc3cc(Cl)c(-c4cccc(O)c4)cc3c2OCCCN)c1`, the Potency entry in test [1] and in test [2] was “inactive” throughout.
For the compound `C[C@@H]1O[C@@H](O[C@H]2[C@@H](OC(=O)[C@]34CCC(C)(C)CC3C3=CCC5[C@@]6(C)C[C@H](O)[C@H](O[C@@H]7O[C@H](CO)[C@@H](O)[C@H](O)[C@H]7O[C@@H]7OC[C@@H](O)[C@H](O)[C@H]7O)[C@@](C)(C(=O)O)C6CC[C@@]5(C)[C@]3(C)CC4)OC[C@H](O)[C@@H]2O)[C@H](O)[C@H](O)[C@H]1O[C@@H]1OC[C@@H](O)[C@H](O)[C@H]1O` (stereo partly specified), the activity change, negative = inhibition in test [1] was 46.4% [at 19.1 µM]; in test [2], 21.4% [at 10.7 µM].
Take `COC(=O)CC1OC(C)C2=C(O)c3c(O)cccc3C(=O)C23OC13` (stereo unspecified): the Potency entry in test [1] and in test [2] was “inactive” throughout.
With `CCCCNc1ncc(-c2ccc(CN3CCOCC3)cn2)c(NC2CCC(O)CC2)n1` (stereo unspecified), the Potency result in test [1] and in test [2] was “inactive” each time.
Consider `COc1ccncc1C(=O)NC(=O)Nc1ccc(-c2ccccc2)c(C(F)(F)F)c1`, for which the Potency result in test [1] and in test [2] was “inactive” each time.
For the compound `CCC(C)C(=O)OC12C(OC(C)=O)C(C)C3(O)C(C=C(CO)CC4(O)C(=O)C(C)=CC43)C1C2(C)C` (stereo unspecified), the Potency entry in test [1] and in test [2] was “inactive” each time.
`O=C(N[C@@H]1CCCc2c1cnn2-c1ccc(F)cc1F)c1ccccn1`: the Potency entry in test [1] and in test [2] was “inactive” in each case.
Take `CC(=O)O[C@@H]1C[C@@]2(C)C(CC[C@]3(C)C2CC=C2C4CC(C)(C)CC[C@]4(C(=O)O)CC[C@]23C)C(C)(C)[C@H]1O` (stereo partly specified): the Potency in test [1] is 7.08 µM (active); in test [2], 11.2 µM (active).
For `NC(=O)c1nc(Nc2ccccc2)sc1NC(=O)C1CCCCC1`, in that order: “inactive” and “inactive”.
In the case of `O=c1[nH]c2ccc(C#CCN3CCC(Cc4ccccc4)CC3)cc2[nH]1`, the Potency entry in test [1] and in test [2] was “inactive” throughout.
On to `CN(C)S(=O)(=O)c1ccc(NC(=S)N2CCC(C(O)(c3ccccc3)c3ccccc3)CC2)cc1`, for which the Potency entry in test [1] and in test [2] was “inactive” each time.
For `O[C@@](Cc1ncc(CC2(C(F)(F)F)CC2)[nH]1)(c1ccc(-n2cccn2)cc1)C(F)(F)F`, the Potency result in test [1] and in test [2] was “inactive” each time.
For `CCn1c(-c2nonc2N)nc2c(C#CC(C)(C)O)ncc(OCC3CCCNC3)c21` (stereo unspecified), the Potency result in test [1] and in test [2] was “inactive” throughout.
Turning to `Fc1ccc(-n2cc(CCCCN3CCC4(CC3)OCc3ccccc34)c3ccccc32)cc1`, the Potency entry in test [1] and in test [2] was “inactive” in each case.
With `Nc1ncnc2c1c(-c1ccc(Oc3ccccc3)cc1)nn2[C@@H]1CCCNC1`, the Potency result in test [1] and in test [2] was “inactive” throughout.
Consider `O=c1[nH]cnc2c([C@@H]3N[C@H](CO)[C@@H](O)[C@H]3O)c[nH]c12`, for which the Potency entry in test [1] and in test [2] was “inactive” in each case.
On to `COC1=CC(=O)C[C@@H](C)[C@@]12Oc1c(Cl)c(OC)cc(OC)c1C2=O`, for which the Potency entry in test [1] and in test [2] was “inactive” each time.
With `Nc1nc2c(ncn2C2OC3COP(=O)(O)OC3C2O)c(=O)[nH]1` (stereo unspecified), the Potency entry in test [1] and in test [2] was “inactive” each time.
As to `CCNC(=O)N1CCCN(c2ccc(C(=O)NCCc3ccc(Cl)cc3Cl)cc2NC(=O)c2cccc(Cl)c2)CC1`, the Potency result in test [1] and in test [2] was “inactive” in each case.
As to `COC(=O)CC[C@@H](C)C1CCC2C3CCC4C[C@H](OC(C)=O)CCC4(C)C3C[C@H](O)C21C` (stereo partly specified), the Potency entry in test [1] and in test [2] was “inactive” each time.
As for `O=C(Nc1ccc2[nH]nc(-c3ccncc3)c2c1)[C@@H]1CCN(CC(=O)N2CCN(c3ccc(-c4ncccn4)cc3)CC2)C1`, the Potency entry in test [1] and in test [2] was “inactive” each time.
For `CCNC(=O)C#Cc1ccc2c(C(=Nc3ccc(CN(C)C)cc3)c3ccccc3)c(O)[nH]c2c1`, the Potency result in test [1] and in test [2] was “inactive” each time.
As for `C=C(C)C(=O)O[C@H]1C[C@@](C)(O)C2(O)CCC(C)(/C=C3/OC(=O)C(COC)=C31)O2` (stereo partly specified), the Potency result in test [1] and in test [2] was “inactive” throughout.
In the case of `COc1cc2c(cc1OCCCN1CCCC1)N=C(N)C21CCC1`, the Potency entry in test [1] and in test [2] was “inactive” each time.
As to `CC1(C)CN(C(=O)c2ccc(-c3cccc4nc(NC(=O)C5CC5)nn34)cc2)C1`, the Potency entry in test [1] and in test [2] was “inactive” throughout.
Consider `Cc1cccc(-c2[nH]ncc2-c2ccnc3ccccc23)n1`, for which the Potency result in test [1] and in test [2] was “inactive” throughout.
As to `O=C(Nc1cccc([N+](=O)[O-])c1)c1cccc(S(=O)(=O)N2CCCCCC2)c1`, the Potency result in test [1] and in test [2] was “inactive” each time.
In the case of `O=C(NCC1(N2CCN(c3ccccc3)CC2)CCOCC1)c1cccnc1Sc1ccccc1`, the Potency result in test [1] and in test [2] was “inactive” throughout.
As to `CCCc1cc(C)[nH]c(=O)c1CNC(=O)c1cc(-c2ccc(N3CCN(C(C)C)CC3)nc2)cc2c1cnn2C(C)C`, the Potency result in test [1] and in test [2] was “inactive” in each case.
As to `O=S(=O)(N[C@H]1CCCC[C@@H]1N1CCOCC1)c1ccc(Cl)cc1`, the Potency result in test [1] and in test [2] was “inactive” in each case.
